# Screening results: PubChem BioAssay, National Center for Advancing Translational Sciences (NCATS)
# Rows were chosen to be rich in hits. Some 9.8% of all compounds tested hit in one or more screens of this group.
# JMJD2E inh = qHTS Assay for Inhibitors of Human Jumonji Domain Containing 2E (JMJD2E) | AID 2147, 2009 | 230,000 compounds, 1.6% hits | Potency, µM (top dose mostly 57.1 µM), for inactives: at the top dose activity change, negative = inhibition, actives largely listed as inhibitors | JMJD2E catalytic domain, FDH-coupled NADH fluorescence (FDH is formaldehyde dehydrogenase);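 also: potency is read from the fitted curve at half-maximal effect; 0% = wells with enzyme and -100% = buffer wells without enzyme; nearly all actives have a fitted effect of over 50% in size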
# Target sequence (B2RXH2 1-337 limits assumed): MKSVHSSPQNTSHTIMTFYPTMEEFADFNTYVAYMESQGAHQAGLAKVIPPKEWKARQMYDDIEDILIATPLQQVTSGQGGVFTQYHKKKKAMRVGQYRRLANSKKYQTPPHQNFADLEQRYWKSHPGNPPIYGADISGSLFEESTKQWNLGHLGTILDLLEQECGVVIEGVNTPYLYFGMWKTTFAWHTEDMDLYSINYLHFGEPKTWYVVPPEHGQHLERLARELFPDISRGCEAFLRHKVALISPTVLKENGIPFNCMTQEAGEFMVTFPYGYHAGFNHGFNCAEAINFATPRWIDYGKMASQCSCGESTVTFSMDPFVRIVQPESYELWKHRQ
# CBFb-RUNX1 inh = qHTS Assay for Compounds Blocking the Interaction Between CBF-beta and RUNX1 for the Treatment of Acute Myeloid Leukemia; AlphaScreen CBFb-His/RUNX1-biotin binding, biochemical; Potency, µM (series often up to 59.8 µM), for the others: at the top dose activity, negative = inhibition, actives largely listed as inhibitors; 230,000 tested, under 10 active; active = well fitted curve in the direction sought with a large enough effect; inconclusive = small, poorly fitted or top-dose-only effect, or another doubt; inactive = no such curve, though single readings can be large; an effect the other way counts as inactive or inconclusive; also: % of control where 0% means no effect
#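 Read-out: AlphaScreen. Format: His-CBF-beta with biotinylated RUNX1 (30 nM each) preincubated 20 min, compound 15 min, Ni-chelate plus streptavidin beads 90 min; room temperature throughout.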
# HPGD block = qHTS Assay for Inhibitors of HPGD (15-Hydroxyprostaglandin Dehydrogenase); 15-hydroxyprostaglandin dehydrogenase [NAD(+)] (Homo sapiens), P15428; purified HPGD, NADH fluorescence kinetic, PGE2 substrate; Potency, µM, for inactives: top-dose activity change, negative = inhibition, most hits filed as inhibitors; 150,000 compounds, 4.3% hits; AID 894, 2007; also: potency is read from the fitted curve at half-maximal effect; % is scaled to controls: 0 for no effect and ±100 for the full control effect
# Target sequence (P15428 whole entry, looked up): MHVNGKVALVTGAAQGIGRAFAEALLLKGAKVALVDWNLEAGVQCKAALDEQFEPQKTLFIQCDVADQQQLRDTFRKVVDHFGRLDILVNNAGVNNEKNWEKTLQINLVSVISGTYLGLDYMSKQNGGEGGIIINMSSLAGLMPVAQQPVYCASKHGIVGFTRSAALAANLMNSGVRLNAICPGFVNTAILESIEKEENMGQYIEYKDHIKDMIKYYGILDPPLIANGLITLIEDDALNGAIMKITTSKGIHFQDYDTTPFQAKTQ
#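 20 nM HPGD preincubated 15 min at room temperature with compound in 50 mM Tris-HCl pH 8, 0.01% Tween 20. Started with 1 mM NAD+ and 30 uM prostaglandin E2; NADH fluorescence (360/450 nm) read 5 times over 30-s intervals, last minus first.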
# HttQ103 aggreg = qHTS Multiplex Assay to Identify Dual Action Probes in a Cell Model of Huntington: Aggregate Formation (GFP). PC12 HttQ103-GFP aggregates, Acumen cytometry, 40 h. Potency, µM (highest dose often 46.1 µM), for the others: at the highest dose activity change, negative = inhibition, most hits filed as inhibitors. 220,000 compounds, 1.1% hits; active = well fitted curve in the direction sought with a large enough effect; inconclusive = small, poorly fitted or top-dose-only effect, or another doubt; inactive = no such curve, though single readings can be large; an effect the other way counts as inactive or inconclusive; also: potency is read from the fitted curve at half-maximal effect; % is scaled to controls: 0 for no effect and ±100 for the full control effect; nearly all actives have a fitted effect of over 60% in size
#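 Using laser scanning cytometry, GFP-positive aggregates were counted after lysis of PC12 cells induced with 100 nM tebufenozide to express HTT exon 1 Q103–GFP. Compounds were tested in titration.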
# HTT ATP protect = qHTS Multiplex Assay to Identify Dual Action Probes in a Cell Model of Huntington: Cytoprotection (ATP); PC12 HTT-Q103 induced, cytoprotection, ATP luminescence, 40 h; Potency, µM (highest dose often 56.4 µM), for the others: cytoprotection (ATP increase), actives largely listed as activators; 230,000 compounds, 0.14% hits; AID 1471, 2008; active = well fitted curve in the direction sought with a large enough effect; inconclusive = small, poorly fitted or top-dose-only effect, or another doubt; inactive = no such curve, though single readings can be large; an effect the other way counts as inactive or inconclusive; also: potency is read from the fitted curve at half-maximal effect; % of control where 0% means no effect; nearly all actives have a fitted effect of over 45% in size
#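 Rat PC12, Q103 Htt exon1-GFP fusion, ecdysone promoter; tebufenozide inducer 100 nM final; compound titration; qHTS, 1500 cells/well; ATPlite luminescent read.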
# ALDH1A1 block = qHTS Assay for Inhibitors of Aldehyde Dehydrogenase 1 (ALDH1A1); Aldehyde dehydrogenase 1A1 (Homo sapiens), P00352; Purified ALDH1A1, NADH fluorescence, propionaldehyde substrate; Potency, µM (doses to about 75.3 µM), for inactives: at the top dose activity, negative = inhibition, most hits filed as inhibitors; 220,000 compounds, 7.3% hits;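 also: potency is read from the fitted curve at half-maximal effect; plate controls were no enzyme wells and a reference inhibitor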
# Starred values were filed as active, the others as inactive; ? = inconclusive; / = no result shown; ! = a repeat was not active; [ ] = dose if it differs, or a comment. Unless noted, calls follow the shape of the dose curve; as a rule, active = well fitted inhibition curve with a large enough effect (not every such curve was filed as active); inconclusive = small, poorly fitted or top-dose-only effect, or another doubt; inactive = no such curve, though single readings can be large or run the other way.
SMILES,JMJD2E inh,CBFb-RUNX1 inh,HPGD block,HttQ103 aggreg,HTT ATP protect,ALDH1A1 block
CCOc1ccc(CC2C(=O)NC(=O)N(c3ccc(CC)cc3)C2=O)cc1 (configuration not stated),-3%,2%,-13%,13%,3%,22µM*
O=C(OCC(=O)N1CCN(c2ccccc2)CC1)c1cnc(Cl)c(Cl)c1,1%,14%,/,-5%,-28%,8.9µM*
CCCCC/C=C\C/C=C\C/C=C\C/C=C\CCCC(=O)NCc1ccc(O)c(OC)c1,/,6%,32µM*,/,-84%,25µM*
CCN(CC)c1ccc(C=C2C(=O)N(C)C(=S)N(C)C2=O)o1,-2%,-5%,-13%,1%,/,-14%
Clc1cncc(N2CCNCC2)n1,?,20%,?,/,0.16µM*!,22%
Cc1ccc(N2C(=O)/C(=C/c3ccc(CN(CCC#N)S(C)(=O)=O)o3)C(=O)NC2=S)cc1,?,?,22µM*,-7%,8%,22µM*
C=CC(=O)OCC(C)C,/,6%[21.7 µM],-9%,/,4%,16%
CN1CCN(c2cc([N+](=O)[O-])ccc2Cl)CC1,-1%,-1%,/,2%,-20%,6%
COc1cc(/C=C/[N+](=O)[O-])ccc1O,-11%,9%[2.36 µM],-24%,25µM*,/,?
CCC1=C(C[C@H]2NCCc3cc(OC)c(OC)cc32)C[C@H]2c3ccccc3CCN2C1,/,/,-1%,/,2%[10 µM],16%[13.5 µM]
O=c1c2ccccc2nc(-c2ccoc2)n1-c1ccccc1Cl,6%,1%,-20%,-3%,10%,16µM*
Cc1ccc(NC(=[OH+])c2cc3ccccc3cc2O)c(C)c1.Cc1ccc(NC(=[OH+])c2cc3ccccc3cc2O)c(C)c1.[Ni],/,/,1.8µM*,/,8%[10 µM],-20%[13.5 µM]
CC1CCN(CC(=O)c2ccc3c(c2)OCCO3)CC1,?,-4%,/,1%,-84%,7.9µM*
COc1ccc(NC(=O)N2CCC3(CC2)CCN(C(=O)Oc2ccccc2)CC3)cc1,/,/,-13%,/,-101%,10µM*
c1ccc(N=NNc2ccccc2)cc1,/,-25%[21.7 µM],-4%,/,-65%,-78%
C=CC(C)=O,/,7%[21.7 µM],-3%,/,-2%,20µM*
CCNCC,/,6%[21.7 µM],-3%,/,28%,4%
O=C(O)Cc1cccnc1C(=O)O,1.6µM*,22%,-3%,/,-29%,13%
CC(=O)OC1CCC2(C)C3=C(CCC2C1(C)C)[C@]1(C)CCC(C(C)CCC=C(C)C)[C@]1(C)CC3 (some centres not stated),-11%,-7%,-6%,/,-35%,?
COc1ccc(/C=C2/C(=O)NC(=S)N(C3CC3)C2=O)cc1CN1C(=O)c2ccccc2C1=O,?,0%,14µM*,23%,27%[10 µM],20µM*
COc1cc2c(cc1OC)[C@@]13CCN4C=C5CCO[C@H]6CC(=O)N2[C@@H]1C6[C@H]5C[C@H]43 (some centres not stated),/,/,-9%,/,/,11%[13.5 µM]
CC(O)CCl (configuration not stated),/,6%[21.7 µM],1%,/,-1%,22%
COC(=O)C1=Nc2ccccc2/C1=C\c1c(O)n(-c2ccc(OC)cc2)c(=O)[nH]c1=O,18µM*,-20%,-11%,7%,-20%,22µM*
COc1cccc(N2C(=O)NC(=O)C3(Cc4cc(C)ccc4N(C)C3)C2=O)c1 (configuration not stated),-6%,7%,-22%,-8%,2%,20µM*
Cc1ccc(NC(=O)CSc2nnc([C@@H](N)Cc3c[nH]c4ccccc34)o2)c(C)c1,9%,-3%,?,-4%,-17%,25µM*
SMILES,JMJD2E inh,CBFb-RUNX1 inh,HPGD block,HttQ103 aggreg,HTT ATP protect,ALDH1A1 block
O=C(NC1CCCCCC1)c1ccc[nH]c1=S,-10%,0%,/,?,-6%,?
COc1cc2c(cc1OC)[C@@]13CCN4C=C5CCO[C@H]6CC(=O)N2[C@@H]1[C@@H]6[C@H]5C[C@H]43,/,/,/,/,-3%[10 µM],/
Cl.Cl.Cl.Cl.Cl.Cl.N.N.N.N.NNNNN.NNNNN.O.O.[Ru].[Ru].[Ru],32µM*,0%[21.7 µM],-12%,/,-12%,-1%
O=S1OCC2C(CO1)C1(Cl)C(Cl)=C(Cl)C2(Cl)C1(Cl)Cl (configuration not stated),0%,?,-4%,/,6%,3%
COc1ccc(C(=O)C2CCCN(Cc3ccccn3)C2)c(OC)c1 (configuration not stated),-5%,-16%,/,0%[9.22 µM],4%[10 µM],-4%
COc1ccccc1N1C(=O)NC(=O)/C(=C/c2ccc([N+](=O)[O-])s2)C1=O,?,?,/,-3%[9.22 µM],20%[10 µM],/
COc1ccc(C=C2C(=O)N(C)C(=O)N(C)C2=O)cc1CSc1ccccn1,-1%,-1%,25µM*,-1%,-1%,3.2µM*
CN(CC(=O)Nc1ccc(N2CCOCC2)cc1)CC(=O)Nc1cccc(C#N)c1,5%,3%,-10%,?,20%[10 µM],14%
Cc1ccccc1C(=O)NNC(=S)NC(=O)COc1ccccc1,?,-5%,25µM*,4%,?,7.1µM*
CC(=O)CC(c1ccccc1)c1c(O)c2cc(O)ccc2oc1=O (configuration not stated),/,3%,/,/,/,/
CC(=O)NNc1ccccc1,/,10%[21.7 µM],-2%,/,6%,-5%
Oc1ccc2c3c1O[C@H]1c4c(c5ccccc5n4Cc4ccccc4)C[C@@]4(O)C(C2)N(CC2CC2)CC[C@]314,/,2%,/,/,-156%,5%
